D3 antag = blocks the human D3 dopamine receptor; P35462; D3R cells, DiscoveRx beta-arrestin luminescence, antagonist mode; hits give low values; max response, negative = inhibition, %; actives 2.5% (n = 360,000); AID 652054; in the data active = max response below about -50%; inconclusive = no clear call, values can overlap the other calls; note: % is set by controls: 0 for no effect and ±100 for the full control effect
Target sequence (P35462 whole entry, looked up): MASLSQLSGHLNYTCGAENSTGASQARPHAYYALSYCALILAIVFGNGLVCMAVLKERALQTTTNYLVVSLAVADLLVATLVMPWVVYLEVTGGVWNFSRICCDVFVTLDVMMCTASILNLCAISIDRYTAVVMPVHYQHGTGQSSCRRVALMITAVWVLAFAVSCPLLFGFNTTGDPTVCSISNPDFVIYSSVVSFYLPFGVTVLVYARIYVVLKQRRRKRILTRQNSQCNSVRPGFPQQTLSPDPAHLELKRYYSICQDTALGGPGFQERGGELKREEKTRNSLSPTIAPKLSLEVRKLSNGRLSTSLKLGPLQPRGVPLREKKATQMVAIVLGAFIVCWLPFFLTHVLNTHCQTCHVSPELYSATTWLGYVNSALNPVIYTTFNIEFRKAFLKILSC
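Cells plated overnight at 1500 cells/well, then exposed to library compounds with dopamine controls for 90 minutes at 37 degrees C. DiscoveRx reagent added for 30–60 minutes at room temperature; luminescence read, quantitative HTS format.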
D3 ag = D3 dopamine receptor (human) agonism | actives 0.58% (n = 410,000) | max activation, % | AID 652048 | D3R DiscoveRx beta-arrestin cells, luminescence, 90 min; in the data active = max activation above about 30%; note: 0% is about no effect
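Agonist mode: compounds and dopamine controls were applied to plated cells for 90 min at 37 degrees C after an overnight attachment at 1500 cells/well. Luminescent read-out followed 30 - 60 minutes at room temperature with DiscoveRx detection reagent.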
Integrin act MD = integrin-mediated muscular dystrophy alleviation activation | alpha7betagal myoblasts, beta-gal FDG fluorescence, 48 h | AID 624291 | actives 0.064% (n = 350,000) | Potency, µM (titrated, usually from 38.3 µM), without a hit: at the highest dose activation, usual class: activators; active = well fitted activation curve with a large enough effect; inconclusive = small, poorly fitted or top-dose-only effect; inactive = no such curve, though single readings can be large or run the other way;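 note: potency is the fitted concentration of half-maximal effect; 100% = response of the positive control SU9516; nearly all actives have a fitted effect of over 60% in size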
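alpha7betagal+/- myoblasts (passage 13, 250/well) treated 48 h at 37C with compounds at 1:260 dilution of DMSO stock. Lysed, then beta-galactosidase activity read as FDG fluorescence (ex 480/em 540) after 30 min, with pre-read for autofluorescence.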
Numbers without * were called inactive; ? = inconclusive; . = no result given; ! = not confirmed by another sample. A selection: hits, their analogues and other compounds. The true share with any hit is near 2.9%.

SMILES | D3 antag | D3 ag | Integrin act MD
CCCCOc1ccc(OCCCN2CCOCC2)cc1 | 5 | 87*! | .
Cc1sc2c(c1C)c(=O)n(CCc1ccccc1)c(=O)n2Cc1ccc(F)cc1 | . | -5 | .
c1ccc(Cn2nnnc2C(c2cccs2)N2CCCCCC2)cc1 (stereo not given) | -20 | -12 | -15%
N#Cc1nc(-c2ccccc2)oc1NCCN1CCCCC1 | -72* | 0 | -4%
COc1ccc(NC(=O)COC(=O)C(NC(=O)c2ccc(C)cc2)C(C)C)cn1 (stereo not given) | -18 | 10 | -21%
CC(=O)N1c2ccccc2C2CCCC[C@@H]21 (stereo not given in full) | 7 | 0 | 5%
O=C(CS(=O)(=O)Cc1ccccc1)Nc1nc2c(s1)CCCC2 | -16 | -2 | 2%
Cc1cc(C)c(NC(=O)COC(=O)c2cccc3c2C(=O)c2ccccc2C3=O)c(C)c1 | 35 | 32* | -36%
Cc1ccc(NC(=S)NCc2ccc(F)cc2)c(C)c1 | -4 | 5 | ?
C=CCn1c(CNS(=O)(=O)c2ccc(Cl)cc2)n[nH]c1=S | -21 | -1 | -14%
Cc1cc(C)c2c(CC(=O)NCCc3ccccc3)coc2c1 | -5 | 34* | 0%
CCCn1c(=O)c2sccc2n2c(CCCC(=O)N3CCN(c4cccc(C)c4C)CC3)nnc12 | . | 10 | .
Cc1c(C(=O)OCC(C)C)[nH]c2c1C(=O)CC(c1ccco1)C2 (stereo not given) | -53* | -11 | 0%
O=C(NN=C(c1ccccc1)c1ccccn1)c1ccccc1 | -56* | -14 | 0%
O=C(COC(=O)c1ccco1)NCC1CCCCC1 | -25 | 0 | 14%
COc1cc(/C=N/NC(=O)c2cc(-c3cccn3C)n[nH]2)cc(OC)c1OC | 35 | -5 | 22%
CCOC(=O)C1CCCN(c2nc3ccccc3nc2C(C#N)C(=O)OCC)C1 (stereo not given) | -53* | -4 | -15%
Cc1cc2nc(C(C)(C)C)c(Cc3ccccc3)n2c(C)c1Br | -97* | -21 | .
COc1ccc(C(=O)Oc2c(CN3CCOCC3)cc(Cl)c3cccnc23)cc1 | -4 | -14 | -62%
O=C(COC(=O)c1ccccc1Br)NCCC1=CCCCC1 | -26 | -15 | 0%
CCOC(=O)c1nnsc1C(OC)Oc1ccccc1 (stereo not given) | 0 | -8 | 0%
CCN(CC)C(=O)c1ccc2sc([C@H]3C[C@H](O)[C@@H](CO)O3)nc2c1 | 4 | 5 | .
O=C(CSc1oc(-c2ccccc2)nc1S(=O)(=O)c1ccccc1)c1ccccc1 | . | 53* | .
CC(=O)n1cc([C@H]2C=C(C(N)=O)O[C@@H](OCc3ccc(CO)cc3)C2)c2ccccc21 | 66 | 36* | 8%
Cc1ccc(S(=O)(=O)Nc2ccc3c(c2)nc(CCN2CCOCC2)n3C)cc1 | -3 | -7 | -17%
SMILES | D3 antag | D3 ag | Integrin act MD
Cn1cc(SCC(=O)Nc2ccc3c(c2)OCCO3)c2ccccc21 | 10 | 0 | 14%
Cc1nc(C#N)c(N/N=C/c2c(F)cccc2Cl)o1 | -64* | -2 | -5%
CCC(C)(NC(=O)c1cccc(N2C(=O)CSC2c2ccccc2)c1)C(=O)Nc1ccccc1C (stereo not given) | -20 | 3 | 4%
COc1ccc(N2CC(NC(=O)CCCc3ccccc3)CC2=O)cc1 (stereo not given) | . | -16 | .
CC(C)c1ccc(NC(=O)CN2C(=O)NC(C)(C3CC3)C2=O)cc1 (stereo not given) | 1 | 8 | -16%
CCOC(=O)c1cc(=O)n2nc(-c3ccc(C)cc3)nc2s1 | 2 | 1 | 12%
CC1Nc2ncnc(N3CCc4ccccc4C3)c2N(Cc2ccc(Br)cc2)C1=O (stereo not given) | -55*! | -17 | -22%
Nc1c(-c2ccccc2)c(CSc2nc3ccccc3[nH]2)nn1-c1cccc(Cl)c1 | 28 | -3 | -46%
COc1ccc(NC(=O)C2CC3C=CC2C3)c([N+](=O)[O-])c1 (stereo not given) | -14 | -1 | ?
CCOc1ccc2nc(NC(=O)c3nc(SC)ncc3Cl)sc2c1 | . | -5 | .
O=[N+]([O-])c1ccc(Cl)c(/C=N/n2c(COc3ccccc3)n[nH]c2=S)c1 | -58* | -32 | -20%
O=C(O)c1cc(O)ccc1N=Nc1ccccc1 | -21 | -3 | -16%
CC1(C)CC(=O)C2=C(C1)OC1=C(C(=O)CC(C)(C)C1)C2c1ccc(O)c([N+](=O)[O-])c1 | 0 | 0 | 3%
CCN(CC)CCCN(C(=O)c1ccco1)c1nc(-c2ccc(Cl)cc2)cs1 | -50* | -18 | -51%
CCSc1nnc(NC(=O)C(C)(C(F)(F)F)C(F)(F)F)s1 | -11 | -2 | 18%
Cc1ccc(C)c(NC(=O)CSc2c3c(nc4ccc(Cl)cc24)CCCC3)c1 | . | 43* | .
COc1cc(C(=O)NCCc2csc(-c3ccc(Cl)cc3)n2)cc(OC)c1OC | . | 41* | .
CCCCn1c(SCC(=O)Nc2ccc(OCC)cc2)nc2ccsc2c1=O | . | -6 | .
FC(F)(F)c1ccc(N2CCN(Cc3ccc4c(c3)OCO4)CC2)nc1 | 0 | -58 | 2%
Cc1ccc(Cl)cc1N1CCN(CCNC(=O)Nc2ccc(Cl)cc2)CC1 | . | -8 | .
Cn1c(=O)n(CC(=O)NC2CCCCC2)c(=O)c2ccccc21 | -59* | -7 | 16%
Cc1ccsc1C(=O)OCC(=O)N(C)C1CCCCC1 | -7 | -16 | 4%
COc1cc2c(-c3ccccc3O)nc3c(c(C)nn3-c3ccccc3)c2cc1OC | 51 | 8 | -12%
CCCNC(=O)c1nc(C)c(C)nc1C(=O)Nc1cccc(Cl)c1 | 2 | -5 | 12%
O=C(C1CCN(S(=O)(=O)c2cccc3cccnc23)CC1)N1CCCCC1 | -2 | 5 | 4%
SMILES | D3 antag | D3 ag | Integrin act MD
O=C(CSc1nc2c([nH]c3ccccc32)c(=O)n1-c1ccccc1F)NCC1CCCO1 (stereo not given) | -78* | -29 | 16%
Brc1ccccc1-n1nnc(-c2cnc3ccccc3c2)n1 | 0 | -16 | 9%
CC[C@]12c3[nH]c4ccc(Cl)cc4c3CCN1C(=O)[C@@H](CC(=O)NCCCn1ccnc1)C[C@@H]2C(=O)N1CCN(C(=O)c2ccco2)CC1 | 6 | 49* | 6%
CC(=O)c1ccc(N2CCN(C(=O)CCn3cnc4onc(-c5ccc(F)cc5)c4c3=O)CC2)cc1 | . | -17 | .
CC(=O)NC(CC(C)C)C(=O)NC(Cc1ccccc1)C(N)=O (stereo not given) | 9 | 30* | 5%
O=C(NN=Cc1ccc2c(c1)OCO2)NN=Cc1ccc2c(c1)OCO2 | 45 | 46* | 20%

Screening data from PubChem.
